Anthrax LF prot – blocks Bacillus anthracis lethal factor protease; 360,000 tested, 0.12% active; P15917; inhibition, % at 10 µM; multiplex microsphere protease cleavage assay, LF; note: plate controls were buffer without enzyme for full effect and enzyme alone for no effect
GDH-TPI inh – counter-screen for M. tuberculosis FBA inhibitors: GDH-TPI coupled enzymes | GDH-TPI coupled enzyme counterscreen, NADH absorbance | inhibition, % at 4.8 µM | 360,000 tested, 1.2% active | AID 588335; in the data active = inhibition above about 30%;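 note: 0% = DMSO wells and 100% = wells lacking the enzyme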
BoNT-F LC inh – inhibitors of Botulinum neurotoxin F light chain protease; Multiplex microsphere protease cleavage assay, flow cytometry; inhibition, % at 10 µM; 360,000 tested, 0.22% active; AID 588497; in the data active = inhibition above about 35%, passing the limit was not always enough; inconclusive = no clear call, values can overlap the other calls; note: plate controls were buffer without enzyme for full effect and enzyme alone for no effect
BoNT A protease – blocks Botulinum neurotoxin A light chain protease | multiplex microsphere protease substrate cleavage, flow cytometry | inhibition, % at 10 µM | 360,000 tested, 0.17% active | AID 588499; note: plate controls were buffer without enzyme for full effect and enzyme alone for no effect
Mtb FBA inh – Mtb fructose-bisphosphate aldolase inhibition | P9WQA3 | purified M. tuberculosis FBA, fluorescence read-out | inhibition, % at 1 µM | 360,000 tested, 2.3% active | AID 588726; in the data active = inhibition above about 27%;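 note: 0% = vehicle and 100% = reference inhibitor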
Autofluor counter – counter-screen for toxin protease inhibitors: compound fluorescence; AID 624483; 360,000 tested, 3.1% active; fluorescence intensity (test concentration not listed); compound autofluorescence counterscreen, microsphere flow cytometry; active compounds read high; in the data active = fluorescence intensity above about 16000; inconclusive = no clear call, values can overlap the other calls
Numbers without * were called inactive; ? = inconclusive; nt = no result given; + = active, no number. An excerpt weighted towards active compounds, which were near 6.7% of everything screened. Cut-off read from the data, not from the text of the source, unless noted: active = inhibition above about 30%; inconclusive = no clear call, values can overlap the other calls; inactive = below that.

SMILES | Anthrax LF prot | GDH-TPI inh | BoNT-F LC inh | BoNT A protease | Mtb FBA inh | Autofluor counter
CCN(CC)S(=O)(=O)c1cccc(C(=O)NC(C)C(c2cccs2)N2CCCC2)c1 (stereo not drawn) | 4.5 | -14.7 | 4.4 | 0.9 | -2.9 | 17341*
O=S(=O)(/N=C/c1c(O)ccc2ccccc12)c1ccccc1 | 1.7 | 6.0 | 42.2* | -0.9 | 1.7 | 3955
COCC(=O)N1CCCC(C(=O)c2ccc3c4c(cccc24)CC3)C1 (stereo not drawn) | 2.9 | 39.0* | 4.7 | 0.9 | 26.7 | 4539
Cc1ccc(Nc2cc(C)nc3c(C)cccc23)cc1 | -5.7 | 31.7* | 12.1 | -7.4 | 1.2 | 3168
CC(=O)N(CCC1(C(C)C)CCOC(C)(C)C1)Cc1ccco1 (stereo not drawn) | 0.0 | -1.0 | 0.7 | ? | -3.3 | 19564*
C=CCn1c(O)c(N=NC(=O)CNC(=O)/C=C/c2ccco2)c2ccccc21 | 2.2 | 35.2* | 3.7 | 0.1 | -5.9 | 7768
CCCCC(=O)Nc1ccc(C(=O)N2CCC(C(=O)OCC)CC2)cc1 | 1.6 | 6.3 | 3.2 | 1.4 | 0.3 | 23061*
CCN1CCc2c(sc(NC(=S)NC(=O)c3ccco3)c2C(N)=O)C1 | nt | 18.4 | nt | nt | -1.4 | nt
COc1ccc(C(=O)Nc2ccccc2C(=O)NC(C(=O)NCc2ccco2)C(C)C)cc1 (stereo not drawn) | 0.1 | -4.1 | -15.9 | -0.6 | -0.7 | 2765
CCOC(=O)C1=NOC(C(=O)NN(C)c2ncc(C(F)(F)F)cc2Cl)C1 (stereo not drawn) | -0.1 | -7.6 | -3.3 | 0.0 | 2.6 | 4174
Cc1ccc2nsnc2c1NS(=O)(=O)c1c(C)ccc2nsnc12 | -0.2 | -6.3 | -7.0 | -3.4 | -1.7 | 22309*
CCOC(=O)c1cnn(-c2c(Cc3ccccc3)c(C)nc3c(-c4ccccc4)c(C)nn23)c1N | -0.2 | 7.5 | 4.0 | 3.5 | 4.6 | 22024*
CC(C)NC(=O)NC(=O)CSc1ncc(C(F)(F)F)cc1Cl | -0.2 | -1.9 | -3.1 | -2.1 | -0.6 | 22963*
Cc1noc(C)c1S(=O)(=O)N1CCCC(C(=O)NCCC2=CCCCC2)C1 (stereo not drawn) | -0.5 | 3.5 | 7.7 | 1.1 | 5.8 | 5582
CCC(Sc1nc2ccccc2c(=O)n1CC1CCCO1)C(=O)NCc1cccnc1 (stereo not drawn) | -2.6 | -0.6 | -3.5 | ? | -2.4 | 20816*
CCOC(=O)C1CCN(C(=O)c2cccs2)CC1 | -0.3 | 9.5 | 2.4 | 0.3 | -2.7 | 1989
COc1cccc(C(=O)N2c3ccccc3Sc3ccccc32)c1 | -1.0 | -1.4 | -7.0 | -1.1 | -3.0 | 2724
COC(=O)c1ccccc1NC(=O)C1CC(=O)N(c2ccccc2)C1 (stereo not drawn) | -3.4 | 2.1 | -1.7 | 0.4 | 3.1 | 22918*
CC1(C)CC(=O)/C(=N/Nc2ccc(Cl)cc2)CO1 | -5.3 | 31.2* | -7.8 | -0.7 | -2.4 | 4182
COc1ccc(C(=O)CCC(=O)O)c(C)c1 | -4.3 | 1.2 | 0.8 | 1.0 | 0.1 | 22646*
COC(=O)c1ccc(OC)c(OC2CCCC2)c1 | 8.5 | 5.7 | ? | ? | 3.0 | 4136
CCOc1ccc(C(=O)Nc2ccc(NC(=O)c3ccco3)c(Cl)c2)cc1Br | -1.5 | 8.6 | 0.4 | ? | 11.8 | 22914*
CN1CCCC(OC(=O)c2ccc(C#N)cc2)C1 (stereo not drawn) | 12.3 | 0.0 | -13.3 | -2.3 | 15.5 | 3102
COC(=O)CCC(=O)N1CN2CN(C(=O)CCC(=O)OC)CC([N+](=O)[O-])(C2)C1 | -4.5 | -1.4 | 5.4 | 0.0 | 2.2 | 4362
Cc1ccccc1-c1nn2c(-c3ccccc3)nnc2s1 | -3.9 | 14.2 | 1.3 | -0.8 | 1.0 | 2490
SMILES | Anthrax LF prot | GDH-TPI inh | BoNT-F LC inh | BoNT A protease | Mtb FBA inh | Autofluor counter
O=C(CSc1nc2ccccc2c(=O)n1NC(=O)c1ccccc1)c1ccc(Cl)cc1 | -0.9 | 6.5 | 5.1 | ? | 1.1 | 19026*
CCCn1c(=O)c(C(=O)Nc2ncccc2C)c(O)c2ccccc21 | -3.5 | 0.6 | 1.2 | 0.5 | -3.6 | 3926
O=C(O)CCN1C(=O)c2ccc(Oc3ccc4c(c3)C(=O)N(CCC(=O)O)C4=O)cc2C1=O | -1.5 | -5.8 | -0.5 | 0.4 | -3.0 | 19401*
Cc1nnc2ccc(-c3cccc(NS(C)(=O)=O)c3)nn12 | 2.4 | 8.1 | -2.1 | 0.1 | 0.1 | 1931
CC(=O)Cc1nsc(NC(=O)c2ccc(-c3cccc(Cl)c3)o2)n1 | -4.0 | 60.8* | -0.1 | 0.0 | 3.5 | 3394
COc1ccc(C(CNC(=O)c2ccc(C)c(S(=O)(=O)N3CCOCC3)c2)N2CCCC2)cc1 (stereo not drawn) | -8.0 | -0.7 | 7.8 | -3.6 | -1.6 | 11261
c1ccc2c(Cn3nnc4ccccc43)cccc2c1 | -1.3 | 2.8 | -11.8 | -1.1 | -3.1 | 8209
CC(=O)Nc1cc2c3c(cccc3c1)-c1ccccc1-2 | -4.7 | 12.3 | -2.4 | 2.0 | 139.8* | 3481
CCC(C)NCCOCCOc1ccc(Cl)cc1Br (stereo not drawn) | -7.3 | 8.5 | 35.1* | 5.1 | 9.2 | 4372
COc1ccc(N2C(=O)CC(SCCc3nc4ccccc4[nH]3)C2=O)cc1 (stereo not drawn) | -0.1 | -3.5 | 4.3 | 3.9 | -0.3 | 19552*
COc1cc(CNC2CCCC2)cc(Cl)c1OCc1ccc(F)cc1 | -8.9 | -0.3 | -11.7 | -0.7 | 3.8 | ?
CCOC(=O)CSc1nc2sc3c(c2c(=O)n1-c1ccccc1)CCN(C)C3 | -10.9 | 30.0 | ? | 16.9 | 25.7 | 3853
O=C(Nc1cccc(C(F)(F)F)c1)c1ccc(Cn2cc(Br)cn2)o1 | -11.3 | -10.9 | 5.3 | 4.7 | -4.2 | 17799*
COc1ccc(NCc2nnc(SCC(=O)Nc3cc(C)cc(C)c3)o2)cc1 | -3.4 | 13.6 | -1.5 | ? | -1.0 | 21267*
Cc1ccc(C(=O)N(CC(=O)NC2CCCCC2)c2ccccc2F)s1 | 3.4 | -2.9 | -2.7 | -0.5 | 2.7 | 4254
CCCC(c1nnnn1C(C)(C)CC)N(CCCO)Cc1cc2cc(C)cc(C)c2[nH]c1=O (stereo not drawn) | 2.6 | 18.2 | 19.9 | 1.4 | 11.5 | 4074
ClCc1nc2ccccc2c2ccccc12 | 0.7 | 7.2 | 3.8 | 0.8 | 4.5 | 5281
CCOC(=O)C1=C(COC(=O)c2cccnc2SC)NC(=O)NC1C (stereo not drawn) | -0.9 | 7.3 | 4.8 | -0.1 | -2.9 | 3348
COc1ccccc1N1CCN(C(=O)/C=C/c2cccc([N+](=O)[O-])c2)CC1 | 1.6 | -6.1 | ? | 1.0 | 4.8 | 4441
COc1ccccc1-c1nnc(SC2CCc3ccccc3NC2=O)s1 (stereo not drawn) | 1.8 | 15.5 | -1.5 | ? | 14.3 | 20615*
